The list is not random: actives were taken first. Their share in the collection is about 10%.
HEK293 tox – Cytotoxic Profiling in HEK 293 Cell Line of Diverse Libraries Using Quantitative High-Throughput Screening; AID 1345083, 2018; Potency, µM (highest dose often 115 µM), for the others: at the top dose activity change, negative = cytotoxicity, actives largely listed as inhibitors; hit rate 6.6% among 94,000; HEK 293 viability, ATP luminescence (CellTiter-Glo), 48-72 h; note: nearly all actives have a fitted effect of over 60% in size
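Cytotoxicity was scored by loss of ATP-coupled luminescence (CellTiter-Glo) in HEK 293 cells. Compound treatment ran 48 or 72 hr at 37 degree Celsius, 5% CO2, 95% humidity.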
Luciferase inh – Firefly luciferase inhibition profiling of diverse chemical library using quantitative high-throughput screening; Luciferin 4-monooxygenase (Photinus pyralis), P08659; purified P. pyralis luciferase, luminescence, biochemical; Potency, µM (doses to about 115 µM), actives largely listed as inhibitors; hit rate 2.5% among 76,000; AID 1347043, 2019; note: nearly all actives have a fitted effect of over 65% in size
Target sequence (P08659 whole entry, looked up): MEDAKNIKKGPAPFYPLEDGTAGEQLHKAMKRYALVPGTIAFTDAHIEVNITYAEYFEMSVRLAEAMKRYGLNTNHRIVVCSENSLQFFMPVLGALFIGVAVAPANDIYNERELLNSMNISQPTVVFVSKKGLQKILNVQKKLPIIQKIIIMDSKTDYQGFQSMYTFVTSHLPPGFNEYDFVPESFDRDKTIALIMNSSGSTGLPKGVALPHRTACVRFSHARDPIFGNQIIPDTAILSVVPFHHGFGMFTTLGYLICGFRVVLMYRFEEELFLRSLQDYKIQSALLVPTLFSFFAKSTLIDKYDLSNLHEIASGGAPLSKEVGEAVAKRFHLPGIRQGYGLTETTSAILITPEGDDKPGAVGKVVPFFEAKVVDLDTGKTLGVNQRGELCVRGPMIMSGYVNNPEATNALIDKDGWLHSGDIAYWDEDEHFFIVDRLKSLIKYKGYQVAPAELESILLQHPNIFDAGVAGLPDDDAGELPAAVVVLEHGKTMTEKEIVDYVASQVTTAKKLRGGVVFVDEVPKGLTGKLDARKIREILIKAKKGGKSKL
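Luminescence read by CCD imager after adding enzyme (10nM final) to wells holding compound, titrated in qHTS. Substrates 10uM each D-luciferin and ATP; buffer 50mM Tris acetate pH 7.5, 10mM Mg acetate, Tween-20, BSA.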
GPT2 inhibitor – Primary qHTS assay for inhibitors of Glutamate pyruvate transaminase 2 (GPT2) | Alanine aminotransferase 2 (Homo sapiens), Q8TD30 | hit rate 0.25% among 100,000 | Potency, µM (titrated, usually from 57.7 µM), inactives show at the top dose activity change, negative = inhibition, actives largely listed as inhibitors | Recombinant GPT2, coupled pyruvate oxidase/HRP Amplex Red fluorescence; note: nearly all actives have a fitted effect of over 60% in size
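Fluorescence of coupled pyruvate oxidase/HRP/Amplex Red system (50uM Amplex, 30 min, dark) reports pyruvate formed by GPT2. Enzyme reaction: 10ng/uL GPT2, 2mM L-alanine, 250uM a-KG, 30 min room temperature, pH 7.5; 50uM AOA control.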
3T3 cytotox – Cytotoxic Profiling in NIH 3T3 Cell Line of Diverse Libraries Using Quantitative High-Throughput Screening; NIH 3T3 viability, CellTiter-Glo ATP luminescence, 48-72 h; Potency, µM (doses to about 96.7 µM), without a hit: at the top dose activity change, negative = cytotoxicity, hits mostly inhibitors; hit rate 4.3% among 94,000; AID 1345082, 2018; note: nearly all actives have a fitted effect of over 55% in size
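ATP-dependent luminescence (CellTiter-Glo) served as the viability signal for NIH 3T3 cells treated with compound for 48 or 72 hr at 37 °C.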
NPR1 antag – Natriuretic polypeptide receptor (hNpr1) antagonism - Primary qHTS; HEK293 hNpr1 GloSensor cGMP, ANP-stimulated luminescence; Potency, µM (top dose mostly 46.3 µM), for inactives: at the highest dose activity change, negative = inhibition, hits mostly inhibitors; hit rate 1.6% among 76,000; calls by dose curve; note: nearly all actives have a fitted effect of over 60% in size
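Compound pre-incubated 30 min at room temperature on GloSensor-loaded HEK293 cells stably carrying hNpr1 and the pGS-40F cGMP biosensor. Stimulation uses hNppA at 0.1 nM final; luminescence is taken at baseline and 20 min post-agonist.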
* = called active by the depositor; [ ] = remark or other dose. Unless noted, calls come from the whole dose curve; as a rule, active = well fitted curve in the direction sought with a large enough effect; inconclusive = small, poorly fitted or top-dose-only effect, or another doubt; inactive = no such curve, though single readings can be large; an effect the other way counts as inactive or inconclusive. % is set by controls: 0 for no effect and ±100 for the full control effect; potency is the fitted concentration of half-maximal effect.

Cc1cc(=O)n(CC(=O)Nc2ccc(Br)cc2)c(N2CCc3ccccc3C2)n1 was read as HEK293 tox 89.1µM*, Luciferase inh inactive, GPT2 inhibitor inactive, 3T3 cytotox inconclusive and NPR1 antag -14.3%.
`O=C(COc1ccc(Cl)cc1)N1CCC(c2n[nH]c(=O)n2Cc2ccc(F)cc2)CC1` gave HEK293 tox inconclusive, Luciferase inh inactive, GPT2 inhibitor inactive, 3T3 cytotox 3.16µM* and NPR1 antag -3.6%.
`Cc1ccc(C(=O)NC2CCN(C(=O)c3cc4c(=O)[nH]c(C)cn4n3)CC2)cc1` gave HEK293 tox -16.8%, Luciferase inh inactive, GPT2 inhibitor inactive, 3T3 cytotox -4.5% and NPR1 antag 10.0%.
CCCNC(=O)c1cccc2c1CCN2S(=O)(=O)c1ccc(C)cc1 was read as HEK293 tox inconclusive, Luciferase inh inactive, GPT2 inhibitor inconclusive, 3T3 cytotox inconclusive and NPR1 antag inconclusive.
`Cn1c(CCNC(=O)Cn2nc3c(cc2=O)CCCC3)nc2ccccc21` gave HEK293 tox 4.1%, Luciferase inh inactive, GPT2 inhibitor 3.3%, 3T3 cytotox inactive and NPR1 antag -1.1%.
COc1ccc(CNC(=O)C2CC(=O)N(c3n[nH]c4ccccc34)C2)cc1OC (stereo not given) was read as HEK293 tox 9.4%, Luciferase inh inactive, GPT2 inhibitor -23.5%, 3T3 cytotox inactive and NPR1 antag -1.9%.
`OC[C@@H]1CNC[C@H]1C1CCN(Cc2cccc(C(F)(F)F)c2)CC1` gave HEK293 tox 79.4µM*, Luciferase inh inactive, GPT2 inhibitor inactive, 3T3 cytotox inconclusive and NPR1 antag 7.0%.
`COc1cccc(-c2cc(-c3c(C)noc3C)c3cncn3c2)c1OC` gave HEK293 tox 79.4µM*, Luciferase inh inactive, GPT2 inhibitor inactive, 3T3 cytotox inconclusive and NPR1 antag 0.2%[70.6 µM].
`CC1CCN(C(=O)CN2C(=O)NC(c3ccccc3)C3=C2COC3=O)CC1` (stereo not given) gave HEK293 tox 1.1%, Luciferase inh inactive, GPT2 inhibitor 1.8%, 3T3 cytotox inactive and NPR1 antag 5.6%.
Screening Cc1ccc(CN2Cc3[nH]cnc3C[C@H]2C(=O)NCc2ccc(C(F)(F)F)cc2)cc1 returned HEK293 tox 70.8µM*, Luciferase inh inactive, GPT2 inhibitor -7.9%[88.5 µM], 3T3 cytotox 100µM* and NPR1 antag -17.8%[70.6 µM].
Screening CNC(=O)N1c2ccccc2CC1c1nc(C(C)C)no1 (stereo not given) returned HEK293 tox 0.3%, Luciferase inh inactive, GPT2 inhibitor inactive, 3T3 cytotox -0.1% and NPR1 antag 0.8%.
Screening CNC(=O)c1cccc(-c2cnc(Nc3ccc4c(c3)OCCO4)c3c2CCO3)c1 returned HEK293 tox 79.4µM*, Luciferase inh 5.62µM*, GPT2 inhibitor inactive, 3T3 cytotox inconclusive and NPR1 antag inconclusive.
Cc1[nH]cnc1CN1CCNc2cc(-c3ccccc3)ncc2C1 was read as HEK293 tox inconclusive, Luciferase inh inconclusive, GPT2 inhibitor inactive, 3T3 cytotox inconclusive and NPR1 antag -4.8%[70.6 µM].
Screening COc1cccc(CN2CCCC(c3nc(-c4cccnc4)no3)CCNC(=O)CC2)c1OC (stereo not given) returned HEK293 tox inconclusive, Luciferase inh inactive, GPT2 inhibitor inactive, 3T3 cytotox -24.2% and NPR1 antag 6.2%.
